# Screen size: about 5,500 compounds; about 2,000 (36%) were called active. Roughly 18% stayed inconclusive and do not appear here. The list shows a part of the results. Values without a mark were called inactive. Rule as the data show it: active = normalized growth mostly below about 0.91 (no sharp cut-off); inconclusive = no clear call, values can overlap the other calls; inactive = mostly above about 0.92.
# Assay: chemical genetic growth profiling, strain panel (AID 1159580);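 also: tested at 20 µM; growth read once vehicle control cultures reached saturation at 30 °C; 1 = growth at the plate median or of vehicle wells; lower values mean less growth of the strain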
# Conditions: S. cerevisiae deletion strains, growth OD
compound,measurement,setting,value
NC(N)=NC(=O)Cc1c(Cl)cccc1Cl,normalized growth,"locus YAL013W, strain DEP1, hits give low values",1.01
same,normalized growth,"locus YAL040C, strain CLN3, hits give low values",0.979
same,normalized growth,"locus YCL061C, strain MRC1 (second series), hits give low values",1
same,normalized growth,"locus YDR150W, strain NUM1, hits give low values",0.997
same,normalized growth,"locus YDR363W, strain ESC2, hits give low values",0.997
same,normalized growth,"locus YER002W, strain NOP16, hits give low values",1.04
same,normalized growth,"locus YJR075W, strain HOC1, hits give low values",1
same,normalized growth,"locus YNL175C, strain NOP13, hits give low values",0.996
same,normalized growth,"locus YNL197C, strain WHI3, hits give low values",1.02
same,normalized growth,"locus YNL224C, strain SQS1, hits give low values",0.971
same,normalized growth,"locus YOR083W, strain WHI5 (second series), hits give low values",1.01
same,normalized growth,"locus YPL241C, strain CIN2, hits give low values",1
CSC(=NNc1ccccc1)NC(=O)c1c(Cl)cccc1Cl,normalized growth,"locus YAR019C, strain CDC15, hits give low values",0.972
same,normalized growth,"locus YBL105C, strain PKC1, hits give low values",0.967
same,normalized growth,"locus YBR135W, strain CKS1, hits give low values",0.967
same,normalized growth,"locus YBR136W, strain MEC1, hits give low values",0.972
same,normalized growth,"locus YBR160W, strain CDC28, hits give low values",0.967
same,normalized growth,"locus YDL017W, strain CDC7, hits give low values",0.981
same,normalized growth,"locus YDL028C, strain MPS1, hits give low values",0.975
same,normalized growth,"locus YDL101C, strain DUN1, hits give low values",0.974
same,normalized growth,"locus YDL108W, strain KIN28, hits give low values",0.963
same,normalized growth,"locus YDL132W, strain cdc53, hits give low values",0.98
same,normalized growth,"locus YDL214C, strain PRR2, hits give low values",0.89
same,normalized growth,"locus YDR052C, strain DBF4, hits give low values",0.975
same,normalized growth,"locus YDR054C, strain cdc34, hits give low values",0.961
same,normalized growth,"locus YDR226W, strain ADK1, hits give low values",0.969
same,normalized growth,"locus YDR477W, strain SNF1, hits give low values",0.923
same,normalized growth,"locus YER123W, strain YCK3, hits give low values",0.812
same,normalized growth,"locus YER133W, strain GLC7, hits give low values",0.918
same,normalized growth,"locus YFL009W, strain cdc4, hits give low values",0.972
same,normalized growth,"locus YFL029C, strain CAK1, hits give low values",0.958
same,normalized growth,"locus YFR003C, strain YPI1, hits give low values",0.971
same,normalized growth,"locus YFR019W, strain FAB1, hits give low values",0.904
same,normalized growth,"locus YFR028C, strain CDC14, hits give low values",0.967
same,normalized growth,"locus YGR040W, strain KSS1, hits give low values",0.887
same,normalized growth,"locus YGR052W, strain FMP48, hits give low values",0.951
same,normalized growth,"locus YGR092W, strain DBF2, hits give low values",0.82
same,normalized growth,"locus YHR030C, strain SLT2, hits give low values",0.909
same,normalized growth,"locus YHR079C, strain IRE1, hits give low values",0.896
same,normalized growth,"locus YHR082C, strain KSP1, hits give low values",0.938
same,normalized growth,"locus YHR205W, strain SCH9, hits give low values",0.921
same,normalized growth,"locus YIL147C, strain SLN1, hits give low values",0.975
same,normalized growth,"locus YJL095W, strain BCK1, hits give low values",0.902
same,normalized growth,"locus YJL128C, strain PBS2, hits give low values",0.945
same,normalized growth,"locus YJL157C, strain FAR1, hits give low values",0.886
same,normalized growth,"locus YJR016C, strain ILV3, hits give low values",0.966
same,normalized growth,"locus YJR066W, strain TOR1 (second series), hits give low values",0.904
same,normalized growth,"locus YJR066W, strain TOR1, hits give low values",0.968
same,normalized growth,"locus YKL048C, strain ELM1, hits give low values",0.882
same,normalized growth,"locus YKL067W, strain YNK1, hits give low values",0.892
same,normalized growth,"locus YKL101W, strain HSL1, hits give low values",0.867
same,normalized growth,"locus YKL193C, strain SDS22, hits give low values",0.969
same,normalized growth,"locus YKL203C, strain TOR2, hits give low values",0.969
same,normalized growth,"locus YLR113W, strain HOG1, hits give low values",0.738 (active)
same,normalized growth,"locus YLR133W, strain CKI1, hits give low values",0.872
same,normalized growth,"locus YLR403W, strain SFP1, hits give low values",0.897
same,normalized growth,"locus YML070W, strain DAK1, hits give low values",0.806
same,normalized growth,"locus YMR001C, strain CDC5, hits give low values",0.965
same,normalized growth,"locus YMR205C, strain PFK2 (second series), hits give low values",0.887
same,normalized growth,"locus YMR277W, strain FCP1, hits give low values",0.975
same,normalized growth,"locus YNL006W, strain LST8, hits give low values",0.97
same,normalized growth,"locus YNL020C, strain ARK1, hits give low values",0.88
same,normalized growth,"locus YNL161W, strain CBK1, hits give low values",0.979
same,normalized growth,"locus YNL183C, strain NPR1, hits give low values",0.927
same,normalized growth,"locus YNL207W, strain RIO2, hits give low values",0.97
same,normalized growth,"locus YNL222W, strain SSU72, hits give low values",0.961
same,normalized growth,"locus YNL307C, strain MCK1 (second series), hits give low values",0.817
same,normalized growth,"locus YOL078W, strain AVO1, hits give low values",0.968
same,normalized growth,"locus YOL136C, strain PFK27, hits give low values",0.842
same,normalized growth,"locus YOR061W, strain CKA2, hits give low values",0.798
same,normalized growth,"locus YOR119C, strain RIO1, hits give low values",0.961
same,normalized growth,"locus YOR231W, strain MKK1, hits give low values",0.82
same,normalized growth,"locus YOR329C, strain SCD5, hits give low values",0.976
same,normalized growth,"locus YPL031C, strain PHO85, hits give low values",0.917
same,normalized growth,"locus YPL153C, strain RAD53, hits give low values",0.91
same,normalized growth,"locus YPL204W, strain HRR25, hits give low values",0.906
same,normalized growth,"locus YPL209C, strain IPL1, hits give low values",0.972
same,normalized growth,"locus YPL256C, strain CLN2, hits give low values",0.814 (active)
same,normalized growth,"locus YPR025C, strain CCL1, hits give low values",0.968
same,normalized growth,"locus YPR106W, strain ISR1, hits give low values",0.955
same,normalized growth,"locus YPR111W, strain DBF20, hits give low values",0.948
same,normalized growth,"strain NNK1, hits give low values",0.964
same,normalized growth,"strain TSCII, hits give low values",0.968
